Measurements published in PubChem BioAssay AID1259421 (Broad Institute, 2018).
Where “and” joins values, the source holds several entries; their conditions need not be identical. Equal values may be shown once. Out of some 6,400 compounds screened, about 610 (9.5%) were called active. No stated cut-off is given here; in the data, active means activity change below about -70%; inconclusive means no clear call, values can overlap the other calls; inactive means above that. The list comes from a sample in which actives are over-represented; it also holds similar structures and randomly drawn compounds. More than one record can exist for a structure, and the calls need not agree.

experiment: T. gondii ME49Luc in HeLa cells, luciferase assay, 72 h, no IFN-y (AID 1259421); details: stronger effect = lower value, concentration not given here

Row | SMILES | activity change, negative = inhibition
1 | CN[C@@H](C)[C@H](O)c1ccccc1 | -0.966% (inactive)
2 | CN1C(=O)CCS(=O)(=O)C1c1ccc(Cl)cc1 (centres undefined) | 18% (inactive) and -3.16% (inactive)
3 | Cc1cccc(Cc2cnc[nH]2)c1C | 32.1% (inactive)
4 | CC(=O)O[C@H]1C(=O)[C@@]2(C)C([C@H](OC(=O)c3ccccc3)[C@]3(O)C[C@H](O)C(C)=C1C3(C)C)[C@]1(OC(C)=O)CO[C@@H]1C[C@@H]2O (some centres undefined) | -56.1% (inactive)
5 | CN1[C@@H]2CC[C@H]1CC(OC(=O)N1Cc3ccccc3NC1=O)C2 (some centres undefined) | 15% (inactive) and 8.45% (inactive)
6 | Cc1ccc2c(c1)Cc1c(C(=O)NC3CCCCC3)nn(-c3ccc(Cl)cc3Cl)c1-2 | -23.4% (inactive) and -2.64% (inactive)
7 | C[C@@H]1CN(C2CCC(C#N)(c3ccc(F)cc3)CC2)CC[C@]1(C(=O)O)c1ccccc1 (some centres undefined) | -7.9% (inactive)
8 | CCN1C[C@]2(OC(=O)c3ccccc3NC(C)=O)CCC(OC)[C@]34C1[C@H](CC23)[C@@]1(O)CC(OC)[C@H]2CC4C1(O)[C@H]2OC (some centres undefined) | -6.02% (inactive)
9 | CN(C)[C@@H]1C(=O)C(C(N)=O)C(=O)[C@@]2(O)C(=O)C3C(=O)c4c(O)cccc4[C@@](C)(O)C3[C@H](O)C12 (some centres undefined) | -0.0524% (inactive)
10 | Cc1o[nH]c(=O)c1CC(N)C(=O)O (centres undefined) | 3.8% (inactive)
11 | Cc1cc(OC(=O)N2CCCCC2)c(C(C)C)cc1[N+](C)(C)C | -5.32% (inactive)
12 | NC[C@H](CC(=O)O)c1ccc(Cl)cc1 | 3.97% (inactive)
13 | Cc1ccc2c(c1)C1(CCN(CCc3nc(-c4ccccc4)oc3C)CC1)OC(=O)N2 | 0.534% (inactive) and -16.6% (inactive)
14 | COC(=O)N1CCN(C(=O)Cc2ccc(Cl)c(Cl)c2)C(CN2CCCC2)C1 (centres undefined) | 6.7% (inactive)
15 | N#CC(C#N)=NNc1ccc(OC(F)(F)F)cc1 | 20% (inactive)
16 | C[C@]12[C@H](O)CC3C(CC[C@@H]4C[C@@H](O)CC[C@]34C)[C@@]1(O)CC[C@@H]2C1=CC(=O)OC1 (some centres undefined) | -84.3% (active)
17 | COc1ccc(OC)c(C(O)C(C)NC(C)(C)C)c1 (centres undefined) | 12% (inactive)
18 | c1cncc(C2CCCN2)c1 (centres undefined) | 2.36% (inactive)
19 | COc1ccc(C(=O)O)cc1OC | 8.1% (inactive)
20 | CSCCC(NC(=O)C(Cc1ccccc1)NC(=O)CNC(=O)CNC(=O)C(N)Cc1ccc(O)cc1)C(=O)O (centres undefined) | 10.2% (inactive)
21 | O=C(N[C@H]1CN2CCC1CC2)c1ccc(Cl)cc1 | 10.2% (inactive) and 9.22% (inactive)
22 | C=C(C)C1Cc2c(ccc3c(=O)c4c(oc23)COc2cc(OC)c(OC)cc2-4)O1 (centres undefined) | -1.04% (inactive)
23 | C[C@]12CCC(=O)C=C1CCC1C2CC[C@@]2(C)C1CC[C@@H]2O (some centres undefined) | -78.3% (active) and -86.2% (active)
24 | CC(C)[C@@H](CN1CC[C@@](C)(c2cccc(O)c2)[C@@H](C)C1)NC(=O)[C@H]1Cc2ccc(O)cc2CN1 | 7.74% (inactive)
25 | C[C@H](N)Cc1ccccc1 | 4.68% (inactive)

Row | SMILES | activity change, negative = inhibition
26 | N[C@]1(C(=O)O)CC[C@@H](C(=O)O)C1 (racemic) | 3.76% (inactive)
27 | CC(=O)C1CCC2C3CCC4CC(C)(O)CCC4(C)C3CCC12C (centres undefined) | 13.6% (inactive)
28 | CC(C)(C)OC(=O)c1ncn2c1[C@@H]1CCCN1C(=O)c1c(Br)cccc1-2 | 6.65% (inactive)
29 | CC[C@@H]1[C@@H](C)O[C@@](O)([C@@H](C)[C@H](O)[C@H](C)[C@H]2OC(=O)/C=C/C=C/[C@H](C)[C@H]([C@@H](C)[C@@H](O)[C@H](C)[C@@]3(O)C[C@@H](O[C@H]4C[C@H](O)[C@H](O)[C@H](C)O4)[C@H](CC)[C@@H](C)O3)OC(=O)/C=C/C=C/[C@H]2C)C[C@H]1O[C@H]1C[C@H](O)[C@H](O)[C@H](C)O1 | -83.6% (active)
30 | CC1(C)C2CC(=O)[C@]3(C)C(CC[C@@]4(C)[C@H](c5ccoc5)OC(=O)C5OC543)[C@@]2(C)[C@@H](O)C[C@H]1O (some centres undefined) | 1.93% (inactive)
31 | C[N@@+]1(CC2CC2)CC[C@]23c4c5ccc(O)c4O[C@H]2C(=O)CC[C@]3(O)[C@H]1C5 | -5.91% (inactive)
32 | Cc1cccc(C(C)c2cnc[nH]2)c1C (centres undefined) | 15.9% (inactive) and 24.6% (inactive)
33 | COC1(C[S@@](=O)c2ccccc2)CCN(CCc2c[nH]c3ccc(F)cc23)CC1 | 22.1% (inactive)
34 | Oc1cc(Cl)ccc1Oc1ccc(Cl)cc1Cl | -80.6% (active) and -88.3% (active)
35 | CN1CCc2cc3c(cc2C1[C@@H]1OC(=O)c2c1ccc1c2OCO1)OCO3 (some centres undefined) | 8.11% (inactive)
36 | CCCCC/C=C\C/C=C\C/C=C\C/C=C\CCCC(=O)NCCO | 34.9% (inactive)
37 | CN1C2CCC1CC(OC(c1ccccc1)c1ccc(Cl)cc1)C2 (centres undefined) | -51.9% (inactive) and 41.6% (inactive)
38 | C[C@H](N)Cn1ccc2cc(F)c(Cl)cc21 | 7.22% (inactive)
39 | CN1CCc2cc(Cl)c(O)cc2[C@H]2c3ccccc3CC[C@@H]21 | -4.73% (inactive)
40 | Oc1c(I)cc(I)cc1I | 3.61% (inactive)
41 | Clc1ccc(C2=CCCC3CCC2N3)cn1 (centres undefined) | 12.4% (inactive) and -82.3% (active)
42 | CCN(CC)CCOC(=O)C(C)(c1ccccc1)c1ccccc1 | 15.3% (inactive)
43 | Oc1ccc2c(c1)[C@@]13CCCC[C@@]1(O)[C@@H](C2)N(CC1CCC1)CC3 | 18.4% (inactive)
44 | C[C@]12CC[C@H]3[C@@H](CCC4=CC(=O)CC[C@@]43C)[C@@H]1CC[C@H]2O | 8.39% (inactive)
45 | O=C(CCCN1CCC2(CC1)C(=O)NCN2c1ccccc1)c1ccc(F)cc1 | 2.21% (inactive) and -33.3% (inactive)
46 | CN1C[C@@H](NS(=O)(=O)N(C)C)C[C@@H]2c3cccc4c3c(cn4C)C[C@H]21 | 14.9% (inactive)
47 | N#CC(C#N)=Cc1ccc([N+](=O)[O-])c(O)c1 | -6.99% (inactive)
48 | CC(CO)NC(=O)C1C=C2c3cccc4[nH]cc(c34)C[C@H]2N(C)C1 (some centres undefined) | 15.2% (inactive) and -0.618% (inactive)
49 | CCN1CC2(COC(=O)c3ccccc3N3C(=O)CC(C)C3=O)CCC(OC)C34C5CC6C(OC)CC(O)(C5C6OC)C(O)(C(OC)C23)C14 (centres undefined) | 4.55% (inactive)
50 | C[C@]12CCC3C(CC[C@]4(O)C[C@@H](O)CC[C@]34C=O)[C@@]1(O)CCC2C1=CC(=O)OC1 (some centres undefined) | -72.5% (active) and -88.8% (active)

Row | SMILES | activity change, negative = inhibition
51 | N#Cc1nn(-c2c(Cl)cc(C(F)(F)F)cc2Cl)c(N)c1S(=O)C(F)(F)F (centres undefined) | 13.6% (inactive) and 5.34% (inactive)
52 | CN1C(=O)N(C)C2C1N(C)C(=O)N2C (centres undefined) | 5.58% (inactive)
53 | COc1cc([C@@H]2c3cc4c(c(O)c3C[C@H]3COC(=O)[C@@H]32)OCO4)cc(OC)c1OC | -71.9% (active)
54 | CC(=O)OCC1=C(C(=O)O)N2C(=O)[C@@H](NC(=O)CCCC(N)C(=O)O)C2SC1.[Zn] (some centres undefined) | 20.4% (inactive)
55 | C=C[C@H]1CN2CC[C@H]1C[C@@H]2[C@@H](OC(=O)OCC)c1ccnc2ccc(OC)cc12 | 7.12% (inactive) and 13% (inactive)
56 | c1ccc2c(c1)[I+]c1ccccc1-2 | -67.1% (inactive) and -88.6% (active)
57 | CCCCCCCCCCCCC/C=C/[C@@H](O)[C@@H](N)COP(=O)(O)OCC[N+](C)(C)C | -1.29% (inactive)
58 | C=CC[C@]1(O)CCC2C3CCC4=CC(=O)CCC4=C3C=C[C@@]21C (some centres undefined) | 11.2% (inactive)
59 | C/C(=C\C(N)C(=O)O)CP(=O)(O)O (centres undefined) | -4.78% (inactive)
60 | CC(=O)C1CCC2C3CCC4C[C@H](O)CCC4(C)C3C[C@H](O)C12C (some centres undefined) | 3.84% (inactive)
61 | CC(=O)Oc1ccc(/C=C/c2cc(OC(C)=O)cc(OC(C)=O)c2)cc1 | 11.4% (inactive)
62 | CC(C)(C)NCC(O)COc1cccc2[nH]c(C#N)cc12 (centres undefined) | -74.6% (active)
63 | CC1(C)CC[C@]2(C(=O)O)CC[C@]3(C)[C@H](C(=O)C=C4[C@@]5(C)C=C(C#N)C(=O)C(C)(C)[C@@H]5CC[C@]43C)[C@@H]2C1 | -98.8% (active)
64 | CCCCCCC(C)(C)c1ccc(C2CC(O)CCC2CCCO)c(O)c1 (centres undefined) | 0.246% (inactive)
65 | ClC=C(Cl)Cl | 8.81% (inactive)
66 | Cc1c(C(=O)c2cccc3ccccc23)c2cccc3c2n1[C@H](CN1CCOCC1)CO3 | -89.2% (active)
67 | CCN(CC)Cc1nccn1-c1ccc([N+](=O)[O-])cc1C(=O)c1ccccc1Cl | -2.08% (inactive)
68 | COc1ccc2c(c1O)-c1cc(O)cc3c1[C@@H](C2)N(C)CC3 | -5.61% (inactive)
69 | O=C1NC(=O)c2c1c1c3ccccc3[nH]c1c1[nH]c3ccccc3c21 | -28.7% (inactive) and -11.9% (inactive)
70 | C=CCN1CCC23c4c5ccc(O)c4OC2C(=O)CCC3(O)C1C5 (centres undefined) | -2.6% (inactive)
71 | COc1cc([C@@H]2c3cc4c(cc3[C@H](OC(C)=O)[C@H]3COC(=O)[C@H]23)OCO4)cc(OC)c1OC | -81.6% (active)
72 | C#CC1(O)CCC2C3CCC4=CC(=O)CCC4(C)C3CCC21C (centres undefined) | -6.31% (inactive) and -17.5% (inactive)
73 | CC1(C)CC(O)CC(C)(C)N1O | 8.37% (inactive) and 5.38% (inactive) and 2.68% (inactive)
74 | CCC(C)C(=O)O[C@H]1[C@H](O)C2C(CN3CC(C)CCC3[C@@]2(C)O)C2C[C@]34O[C@]5(O)C(OC(=O)C(C)(O)CC)CC[C@@]3(C)C5C(OC(C)=O)[C@@H](OC(C)=O)C4[C@@]21O (some centres undefined) | 1.67% (inactive)
